± gives the standard deviation of the averaged measurements. Whole data set: some 33,000 sequences, median “E-score (dimensionless, -0.5 to 0.5)” near -0.049, cut for the highest 2% near 0.37. The full list was thinned out, with the highest values kept by preference.
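Note: 200 nM protein in PBS on universal arrays averaged over duplicate arrays.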

The experiment relates to T1, PmTbr T-box DNA-binding domain (GST fusion).
T1 sequence: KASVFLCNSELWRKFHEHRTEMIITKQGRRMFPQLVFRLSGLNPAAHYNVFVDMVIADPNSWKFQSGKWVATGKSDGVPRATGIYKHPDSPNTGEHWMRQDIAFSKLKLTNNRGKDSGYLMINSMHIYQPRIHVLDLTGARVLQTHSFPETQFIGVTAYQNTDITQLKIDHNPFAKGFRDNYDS
In words: PBM E-score of 8-mer (E-score (dimensionless, -0.5 to 0.5)); Tbr is Tbrain of the sea star Patiria miniata (Pm) or the sea urchin Strongylocentrotus purpuratus (Sp); higher = stronger binding preference. Conditions: the construct has about 5 more residues each side. As for the experimental part:
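Universal protein-binding microarray (Agilent AMADID 016060, 60-bp probes with a 35-bp variable region) incubated with 200 nM GST-fused Patiria miniata Tbr T-box DNA-binding domain (residues 272-466) in PBS pH 7.5. Scored for every ungapped 8-mer (given with its reverse complement) by the Universal PBM Analysis Suite as E-score (modified Wilcoxon-Mann-Whitney enrichment, range -0.5 to 0.5; >0.45 counts as bound) and Z-score of median probe intensity. Two replicate arrays (datasets 1 and 2).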
As for ATACCTGG, the “PBM E-score of 8-mer” value was 0.139 ± 0.025.

For the sequence GGAGTTCA, the “PBM E-score of 8-mer” value worked out at -0.0635 ± 0.036.

As to ACTTGCGG, the “PBM E-score of 8-mer” value was -0.0023 ± 0.035.

For AAGGTGCA, the “PBM E-score of 8-mer” value came to 0.4 ± 0.011.

Take AACCTCTA: the “PBM E-score of 8-mer” value is -0.151 ± 0.025.

CAAAGGTC: the “PBM E-score of 8-mer” value is -0.13 ± 0.039.

Consider GCTGTTAA, for which the “PBM E-score of 8-mer” value was 0.199 ± 0.089.

On to AGTTCACG, for which the “PBM E-score of 8-mer” value amounted to 0.32 ± 0.02.

With ACTAGGTA, the “PBM E-score of 8-mer” value was -0.23 ± 0.039.

Regarding CCCACCAA, the “PBM E-score of 8-mer” value is -0.112 ± 0.048.

For AGTCGAGG, the “PBM E-score of 8-mer” value was 0.0125 ± 0.11.

Turning to AAGTGATG, the “PBM E-score of 8-mer” value is 0.28 ± 0.0076.

For CGGTCAAA, the “PBM E-score of 8-mer” value is -0.18 ± 0.0046.

For GTCCCCTA, the “PBM E-score of 8-mer” value is -0.175 ± 0.076.

In the case of CGTATTCC, the “PBM E-score of 8-mer” value was -0.23 ± 0.036.

Take GCGCTAAA: the “PBM E-score of 8-mer” value came to 0.394 ± 0.012.

On to GACCTCAC, for which the “PBM E-score of 8-mer” value is 0.0743 ± 0.032.

Consider CGAGGTGC, for which the “PBM E-score of 8-mer” value worked out at 0.457 ± 0.01.

With CATTAAGG, the “PBM E-score of 8-mer” value was -0.136 ± 0.13.

On to ACTGTGAA, for which the “PBM E-score of 8-mer” value was found to be 0.378 ± 0.0086.

As for ACACCCAA, the “PBM E-score of 8-mer” value was found to be 0.368 ± 0.035.

As for GATGGCCC, the “PBM E-score of 8-mer” value is -0.138 ± 0.0089.

For CTGTGTGA, the “PBM E-score of 8-mer” value stood at 0.298 ± 0.018.

Regarding CGATCTTA, the “PBM E-score of 8-mer” value was -0.0203 ± 0.061.

Consider TGTGTTAA, for which the “PBM E-score of 8-mer” value was determined as 0.365 ± 0.029.

As for CGGTGGCA, the “PBM E-score of 8-mer” value was 0.147 ± 0.031.

On to CCTGACAG, for which the “PBM E-score of 8-mer” value was determined as 0.218 ± 0.036.

As to CTTGCTCA, the “PBM E-score of 8-mer” value was 0.0359 ± 0.0032.

Take ATTATGCG: the “PBM E-score of 8-mer” value amounted to -0.162 ± 0.031.

On to AAGGCCAT, for which the “PBM E-score of 8-mer” value is -0.225 ± 0.0052.

In the case of CCATTAAA, the “PBM E-score of 8-mer” value worked out at -0.239 ± 0.0035.

For ATGGCACA, the “PBM E-score of 8-mer” value was 0.103 ± 0.0048.

ACACATCG: the “PBM E-score of 8-mer” value was found to be 0.382 ± 0.017.

AATTCGCA: the “PBM E-score of 8-mer” value was 0.339 ± 0.032.

As to AAACTTGC, the “PBM E-score of 8-mer” value was 0.122 ± 0.029.

Turning to ACCGACAT, the “PBM E-score of 8-mer” value is 0.0334 ± 0.031.

For the sequence ATTTTTGA, the “PBM E-score of 8-mer” value was -0.289 ± 0.044.

On to GTAGAGCA, for which the “PBM E-score of 8-mer” value is -0.196 ± 0.024.

On to CCCCTTTC, for which the “PBM E-score of 8-mer” value was -0.124 ± 0.061.

For the sequence ATGCGACA, the “PBM E-score of 8-mer” value was 0.3323 ± 0.0011.

GCATCTGA: the “PBM E-score of 8-mer” value was -0.0824 ± 0.1.

GGTGAAAC: the “PBM E-score of 8-mer” value came to 0.0805 ± 0.054.

With ATTAGGTA, the “PBM E-score of 8-mer” value is -0.131 ± 0.0089.

In the case of AAGTGCGG, the “PBM E-score of 8-mer” value was 0.247 ± 0.0065.

Turning to AAGTGTAA, the “PBM E-score of 8-mer” value is 0.381 ± 0.05.

As for CTGCTCAA, the “PBM E-score of 8-mer” value was -0.0839 ± 0.036.

For GATGACAC, the “PBM E-score of 8-mer” value was 0.36 ± 0.02.

As for TCAGTCGA, the “PBM E-score of 8-mer” value is -0.0383 ± 0.035.

As to CTAGCAAG, the “PBM E-score of 8-mer” value is 0.0488 ± 0.014.

Take AAGCGAAA: the “PBM E-score of 8-mer” value is -0.083 ± 0.07.

With ATACCTTA, the “PBM E-score of 8-mer” value stood at 0.0857 ± 0.093.

As to ATGTGCGC, the “PBM E-score of 8-mer” value is 0.138 ± 0.0009.

GAGTGAAA: the “PBM E-score of 8-mer” value amounted to 0.16 ± 0.1.

Consider CCACCACC, for which the “PBM E-score of 8-mer” value is 0.107 ± 0.044.

With AAGGTGGC, the “PBM E-score of 8-mer” value is 0.383 ± 0.021.

In the case of GACACCCC, the “PBM E-score of 8-mer” value was 0.409 ± 0.031.

As to TCAATGCA, the “PBM E-score of 8-mer” value turned out to be -0.268 ± 0.037.

In the case of CCCTTGGA, the “PBM E-score of 8-mer” value was determined as -0.13 ± 0.033.

In the case of AGTGCTGC, the “PBM E-score of 8-mer” value is 0.0868 ± 0.0037.

Take CACCTAGG: the “PBM E-score of 8-mer” value was found to be 0.436 ± 0.01.

For the sequence CCGGTTAC, the “PBM E-score of 8-mer” value came out at -0.0412 ± 0.0065.

In the case of ACCACTCC, the “PBM E-score of 8-mer” value was 0.0476 ± 0.03.

Regarding ACCTGCGT, the “PBM E-score of 8-mer” value worked out at 0.112 ± 0.063.

Consider ATTATTCG, for which the “PBM E-score of 8-mer” value is -0.0471 ± 0.044.

On to ACTAACAC, for which the “PBM E-score of 8-mer” value stood at 0.412 ± 0.007.

Take ATAGGCAC: the “PBM E-score of 8-mer” value amounted to -0.0213 ± 0.017.

As for GTGAGAAC, the “PBM E-score of 8-mer” value was 0.44 ± 0.0046.

As for AACCTTCC, the “PBM E-score of 8-mer” value was -0.196 ± 0.038.

On to GGCTAGAC, for which the “PBM E-score of 8-mer” value was -0.231 ± 0.029.

As to AAATCTAG, the “PBM E-score of 8-mer” value was found to be -0.091 ± 0.019.

For ACACTTGC, the “PBM E-score of 8-mer” value was determined as 0.407 ± 0.013.

In the case of CCAGACCA, the “PBM E-score of 8-mer” value was determined as -0.0405 ± 0.051.

As for GGTGCTAA, the “PBM E-score of 8-mer” value amounted to 0.4753 ± 0.00081.

As to CCTGTCAA, the “PBM E-score of 8-mer” value is 0.309 ± 0.024.

As for AATGACAC, the “PBM E-score of 8-mer” value was 0.355 ± 0.0044.

Take CGACACCG: the “PBM E-score of 8-mer” value was 0.273 ± 0.033.

On to AAACTTCT, for which the “PBM E-score of 8-mer” value came out at -0.236 ± 0.043.

As to CAGCCAGA, the “PBM E-score of 8-mer” value was determined as -0.0394 ± 0.019.

Take CAATCGCG: the “PBM E-score of 8-mer” value came to 0.269 ± 0.026.

Consider CCTAAGAC, for which the “PBM E-score of 8-mer” value is -0.178 ± 0.094.

On to GCGAGAAC, for which the “PBM E-score of 8-mer” value is 0.375 ± 0.01.

In the case of CGTACCCC, the “PBM E-score of 8-mer” value was -0.186 ± 0.063.

Take GTCGCACA: the “PBM E-score of 8-mer” value amounted to 0.353 ± 0.025.

Take AGCTATCC: the “PBM E-score of 8-mer” value came to -0.334 ± 0.059.

As for ACCACCCT, the “PBM E-score of 8-mer” value was 0.0583 ± 0.021.

For AATGTCAC, the “PBM E-score of 8-mer” value worked out at 0.329 ± 0.034.

On to ACACTTCC, for which the “PBM E-score of 8-mer” value turned out to be 0.428 ± 0.016.

As for ACTCCACC, the “PBM E-score of 8-mer” value is -0.0966 ± 0.022.

On to AGGTGTGG, for which the “PBM E-score of 8-mer” value worked out at 0.483 ± 0.0024.

Take GTGTCGCA: the “PBM E-score of 8-mer” value was 0.415 ± 0.0083.

Take CGTGAGAG: the “PBM E-score of 8-mer” value was 0.265 ± 0.0088.

Regarding AGTGTTCC, the “PBM E-score of 8-mer” value is 0.0364 ± 0.038.

Consider GACCTTAC, for which the “PBM E-score of 8-mer” value was -0.313 ± 0.028.

With CCTTGGGC, the “PBM E-score of 8-mer” value came out at -0.035 ± 0.01.

Source of the values: the supplement of paper PMC4166925.
